Residues, ends and D or L forms follow the SMILES beside them. *: point of attachment. Cbz = O=C(OCc1ccccc1)*; Boc = CC(C)(C)OC(=O)*; CH2F = FC*
target: Casein kinase I isoform delta (Homo sapiens) (UniProt P48730); conditions: Compound concentration 20.0 uM
Sequence (P48730 whole entry, looked up, canonical isoform): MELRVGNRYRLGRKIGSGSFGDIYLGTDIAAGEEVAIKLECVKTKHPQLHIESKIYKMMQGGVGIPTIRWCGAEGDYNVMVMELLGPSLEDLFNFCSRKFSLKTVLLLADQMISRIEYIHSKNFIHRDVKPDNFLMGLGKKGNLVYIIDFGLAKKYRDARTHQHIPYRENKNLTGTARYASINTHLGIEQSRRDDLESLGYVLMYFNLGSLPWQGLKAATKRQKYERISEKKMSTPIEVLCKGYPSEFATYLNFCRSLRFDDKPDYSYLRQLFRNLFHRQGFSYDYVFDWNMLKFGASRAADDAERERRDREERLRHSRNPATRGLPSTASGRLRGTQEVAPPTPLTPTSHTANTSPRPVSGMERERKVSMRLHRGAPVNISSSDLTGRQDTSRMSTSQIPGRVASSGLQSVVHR

Question: With `CCn1c(=S)[nH]c2cc3c(NCc4ccccc4N4CCC(CO)CC4)ncnc3cc21` as the compound, how does the ΔTm read?
Answer: 0.33 °C

Question: For `COc1cc2c(cc1OC)[C@H]1C[C@@H](O)[C@H](CC(C)C)CN1CC2`, which ΔTm is on record?
Answer: -0.17 °C

Question: With `C=CCn1c(N[C@@H]2C[C@H](c3ccc(OCc4ccccc4)cc3)CN(C)C2)nc2cc[nH]c2c1=O` as the compound, how does the ΔTm read?
Answer: -0.36 °C

Question: `CC(C)[C@H](NC(=O)[C@H](CCC(=O)O)NC(=O)[C@H](C)NC(=O)OC(C)(C)C)C(=O)N[C@H](C=O)CC(=O)O` (Boc-AEVD-aldehyde) was tested. Which ΔTm did it give?
Answer: -0.09 °C

Question: How did the ΔTm turn out when `Cc1cnc(-c2ccccc2C(C)C)nc1NCc1ccc(-n2ccnn2)cc1` was run?
Answer: -7.36 °C

Question: How did the ΔTm turn out when `O=C(c1ccc2c(ccn2-c2ccc(F)cc2)c1)N1CC(N2CCN(C(=O)c3nccs3)CC2)C1` was run?
Answer: -0.29 °C

Question: How did the ΔTm turn out when `Cc1c(Nc2ccc(S(=O)(=O)N3CCN(C)CC3)cc2F)nc2ccc(-c3cnn(C4CC4)c3)cn2c1=O` was run?
Answer: -0.28 °C

Question: Which ΔTm does the source give for `CC(=O)Nc1ccc(C(=O)Nc2ccc(F)cc2N)cc1` here?
Answer: 0.17 °C

Question: For `CCCCCCCCCCCCCCCCNNC(=O)c1cccs1`, which ΔTm is on record?
Answer: 0.26 °C

Question: Which ΔTm does the source give for `CCNC(=O)NCCSC[C@H]1O[C@@H](n2cnc3c(N)ncnc32)[C@H](O)[C@@H]1O` here?
Answer: 0.63 °C

Question: How did the ΔTm turn out when `CNc1cc(-c2cccc(Cl)c2Cl)nc(N)n1` was run?
Answer: -0.27 °C

Question: With `CCNC(=O)/C=C/c1cccc(Br)c1` as the compound, how does the ΔTm read?
Answer: -0.27 °C

Question: How did the ΔTm turn out when `O=C(c1cc(Cc2n[nH]c(=O)c3ccccc23)ccc1F)N1CCN(C(=O)C2CC2)CC1` was run?
Answer: -0.42 °C

Question: With `CCCOC(=O)N1CCN(C(=O)c2ccc3c(Cl)cc(-c4ccc(C5(N)CC5)cc4)nc3c2)C[C@H]1C` as the compound, how does the ΔTm read?
Answer: 0.03 °C

Question: How did the ΔTm turn out when `CC(C)C[C@@H](C=O)NC(=O)[C@@H](NS(=O)(=O)c1ccc(F)cc1)C(C)C` was run?
Answer: 0.22 °C

Question: For `CC(C)NCC(O)COC(Cn1c2ccccc2c2ccccc21)Cn1c2ccccc2c2ccccc21` (centres undefined), which ΔTm is on record?
Answer: -0.3 °C

Question: How did the ΔTm turn out when `COc1ccc(-c2c(-c3ccc(C#N)c(F)c3)nc(N3CCC(N)CC3)n(C)c2=O)cc1F` was run?
Answer: 0 °C

Question: Which ΔTm does the source give for `Cc1noc2c1-c1ccccc1C(c1ccc(Cl)cc1)=N[C@H]2CC(N)=O` here?
Answer: 0.05 °C

Question: For `Cc1ncc(Cl)cc1NCc1ccc(C(=O)N[C@@H](CC2CCCC2)C(=O)NC2CC2)s1`, which ΔTm is on record?
Answer: -0.05 °C

Question: `O=C(NO)c1cccc(C(=O)NCCc2ccccc2)c1` was tested. Which ΔTm did it give?
Answer: 0.19 °C

Question: With `N#Cc1c(N)[nH]c2cc(/C=C/c3cccc(F)c3)ccc12` as the compound, how does the ΔTm read?
Answer: -0.33 °C

Question: Which ΔTm does the source give for `O=C(O)CCNc1cc(N2CCc3ccccc3CC2)nc(-c2ccccn2)n1` here?
Answer: -0.34 °C

Question: How did the ΔTm turn out when `CN1CCN(c2cc(C(=O)Nc3ncc(SCc4cccc(C(F)(F)F)c4)s3)ccn2)CC1` was run?
Answer: -0.03 °C

Question: With `CC1=NN(c2ccc(C(=O)O)cc2)C(=O)/C1=C/c1ccc(-c2cc(C)c(C)cc2[N+](=O)[O-])o1` as the compound, how does the ΔTm read?
Answer: 0.15 °C

Question: How did the ΔTm turn out when `CC(C)(C)NS(=O)(=O)c1cccc2c(NC(=O)[C@H](Cc3ccccc3)NC(=O)C3CCCCC3)cccc12` was run?
Answer: -1.46 °C

Question: How did the ΔTm turn out when `CC(=O)N1CCC(c2ccc(C(=O)NC(=N)N)cc2C(F)(F)F)CC1` was run?
Answer: -0.02 °C

Question: How did the ΔTm turn out when `O=C(NO)c1cnc(NC2(c3ccccc3)CC2)nc1` was run?
Answer: 0.23 °C

Question: `CC(C)c1cnc(CSc2cnc(NC(=O)C3CCNCC3)s2)o1` was tested. Which ΔTm did it give?
Answer: 1.43 °C

Question: How did the ΔTm turn out when `O=C(O)CCNC(=S)NCCCC[C@H](NS(=O)(=O)c1cccc(F)c1)C(=O)N[C@@H](Cc1c[nH]c2ccccc12)C(=O)NC1CCC1` was run?
Answer: -0.24 °C

Question: `CNCC[C@@H](Oc1ccccc1C)c1ccccc1` was tested. Which ΔTm did it give?
Answer: -0.25 °C

Question: Which ΔTm does the source give for `CCN(C(=O)c1cc(F)ccc1Oc1cncnc1N1CC2(CCN(C[C@H]3CC[C@H](NS(=O)(=O)CC)CC3)CC2)C1)C(C)C` here?
Answer: -0.01 °C

Question: `Cc1ccc2c(c1)nc(/C=C/c1cccc3cccnc13)n2-c1cccc(OCCCN2CCN(C)CC2)c1` was tested. Which ΔTm did it give?
Answer: -0.14 °C

Question: Which ΔTm does the source give for `CN1Cc2c(Cl)cc(Cl)cc2[C@H](c2cccc(S(=O)(=O)NCCOCCOCCNC(=O)NCCCCNC(=O)NCCOCCOCCNS(=O)(=O)c3cccc([C@@H]4CN(C)Cc5c(Cl)cc(Cl)cc54)c3)c2)C1` here?
Answer: -0.55 °C

Question: How did the ΔTm turn out when `C[C@H](NC(=O)[C@H](Cc1ccccc1)NC(=O)OCc1ccccc1)C(=O)CF` was run?
Answer: 0.19 °C

Question: Which ΔTm does the source give for `Cc1cc(C)nc(SCC(=O)Nc2ncc(Cc3cccc(OCc4cn(Cc5ccccc5)nn4)c3)s2)n1` here?
Answer: -2.38 °C

Question: For `COC(=O)CC(NC(=O)C(C)NC(=O)C(NC(=O)C(CC(=O)OC)NC(=O)C(NC(=O)OCc1ccccc1)C(C)C)C(C)C)C(=O)CF` (centres undefined) (Cbz-VD(OMe)VAD(OMe)-CH2F; configuration not given here), which ΔTm is on record?
Answer: -0.22 °C

Question: Which ΔTm does the source give for `CC1C(C#N)=C(N)OC2=C1C(=O)CC(c1cccc3ccccc13)C2` (centres undefined) here?
Answer: 3.72 °C

Question: Which ΔTm does the source give for `Cc1ccc(C(=O)Nc2ccc(S(=O)(=O)O)c3cc(S(=O)(=O)O)cc(S(=O)(=O)O)c23)cc1NC(=O)c1cccc(NC(=O)Nc2cccc(C(=O)Nc3cc(C(=O)Nc4ccc(S(=O)(=O)O)c5cc(S(=O)(=O)O)cc(S(=O)(=O)O)c45)ccc3C)c2)c1` here?
Answer: -1.4 °C

Question: With `CN1C[C@@H]2[C@H](C1)[C@H]2CN(Cc1ccc(F)c(Cl)c1)C(=O)c1cn(C)cn1` as the compound, how does the ΔTm read?
Answer: -0.21 °C
